# This is part of a sample that, as a whole, favours compounds with a hit. Of some 83,000 tested, about 20% had one in any assay.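 48-hour exposure, single concentration, 96-well plates; percent growth endpoint where 0 means no net growth. Active: below 10.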 Active and inactive are the calls of the source.
# System: OVCAR-3 ovarian
# Experiment: NCI-60 one-dose screen, 48 h (100 = growth as untreated, 0 = no growth, -100 = all killed)
# Details: 10 µM unless noted
row,SMILES,growth
1,COc1ccc(C(=O)N2CCN(C(=O)c3cc(OC)c(OC)c(OC)c3)CC2)cc1OCCCCOc1cc2c(cc1OC)C(=O)N1CCC[C@H]1C=N2,105% (inactive)
2,Cn1c(-c2nonc2NC(=O)c2ccc(F)cc2)nc2ccccc21,119% (inactive)
3,O=C(NCCCN1CCN(CCCNC(=O)C2CCCCC2)CC1)C1CCCCC1,99.3% (inactive)
4,c1cc(-c2ccc3c(c2)OCO3)n2nccc2n1,103% (inactive)
5,O=C(CN1CCN(c2cc3c(cc2F)c(=O)c(C(=O)O)cn3C2CC2)CC1)Nc1ccc(C(=O)/C=C/c2ccc(Cl)cc2)cc1,128% (inactive)
6,CC(Cc1nnc(SCC(=O)Nc2ccc(I)cc2)n1N)c1ccccc1 (stereo unspecified),111% (inactive)
7,Cc1ccc2c(c1)C(C)Cc1c(ncnc1-n1cnc3ccccc31)N2C (stereo unspecified),-34.7% (active)
8,CC1CCc2c(sc(NC(=O)CSc3nnc4ccccn34)c2C(N)=O)C1 (stereo unspecified),104% (inactive)
9,CC(=O)c1cc(C(=O)c2ccc3c(c2)Sc2ccccc2N3)c2cc(C)ccn12,-14.3% (active)
10,CN(C)c1nc(N)c(N=O)c(N)n1,101% (inactive)
11,CC[C@H](C)[C@H]1NC(=O)[C@@H](N[C@](C)(O)[C@@H](N)CC(C)C)[C@@H](C)OC(=O)[C@H](Cc2ccc(OC)cc2)N(C)C(=O)[C@@H]2CCCN2C(=O)[C@H](CC(C)C)NC(=O)[C@@H](C)C(=O)[C@H](C(C)C)OC(=O)C[C@@H]1O,-20.8% (active)
12,Cc1nc2scc(-c3ccccc3)n2c(=O)c1CCO,100% (inactive)
13,Cc1ccc(Cn2c(-c3nonc3N)nc3ccccc32)cc1,71.8% (inactive)
14,COc1cc(Cn2c(-c3nonc3N)nc3ccccc32)ccc1C,-34.7% (active)
15,COc1ccc(/C=N/NC(=O)Cn2c(Cc3cccc4ccccc34)nc3ccccc32)cc1,101% (inactive)
16,Cc1ccc(Cn2c(-c3cccs3)nc3ccccc32)cc1,93.9% (inactive)
17,Cc1ccc(OCCn2c(C)nn(-c3ccc(Cl)cc3)c2=O)cc1,124% (inactive)
18,COc1ccc(-c2nc(-c3ccccc3)c(-c3ccccc3)n2C2CC2)cc1OC1CCCCC1,58.4% (inactive)
19,COc1cc(/C=C2\CCCC3=C2NC(C)=NC3c2cc(OC)c(OC)c(OC)c2)cc(OC)c1OC (stereo unspecified),28% (inactive)

row,SMILES,growth
1,CCN1C(=O)N[C@H]2[C@@H]3NC(=O)c4ccc(Cl)n4[C@@H]3C[C@]21O,2.22% (active)
2,CC(C(=O)n1cc(-c2ccccc2)c(-c2ccccc2)c1)c1ccccc1 (stereo unspecified),118% (inactive)
3,CC(Br)C(OC(=O)c1ccccc1Cl)c1cc2c(cc1Br)OCO2 (stereo unspecified),89% (inactive)
4,CCC(c1cccc(Br)c1)C(C(=O)O)c1ccc(OC)cc1 (stereo unspecified),110% (inactive)
5,COC(=O)CCCCN=Cc1c(O)c(O)c(C(C)C)c2cc(C)c(-c3c(C)cc4c(C(C)C)c(O)c(O)c(C=NCCCCC(=O)OC)c4c3O)c(O)c12,14.3% (inactive)
6,Cc1cc(C(=O)CSc2nc3ccccc3c(=O)[nH]2)c(C)n1C,91% (inactive)
7,Cn1cc(C=O)c2ccccc21,106% (inactive)
8,CC(=O)N1Cc2ccccc2C(C)Cc2cc(Cl)ccc21 (stereo unspecified),109% (inactive)
9,Cn1c(=O)c2c(nc3n2CCN(CCc2ccc(OCCN4CCOCC4)cc2)C3)n(C)c1=O,110% (inactive)
10,O=C(/C=C/c1ccccc1)n1c(-c2ccc(Cl)cc2)nc2ccccc21,-57.2% (active)
11,COc1cc(C2CC(c3c(C)[n+]([O-])c4ccccc4[n+]3[O-])=NN2)cc(OC)c1OC (stereo unspecified),98% (inactive)
12,CCOC(=O)c1cc(/C(=N\O)c2cc(OC)c(OC)c(OC)c2)n2c(C)cccc12,15.7% (inactive)
13,COC(=O)CCCCCCN=Cc1c(O)c(O)c(C(C)C)c2cc(C)c(-c3c(C)cc4c(C(C)C)c(O)c(O)c(C=NCCCCCCC(=O)OC)c4c3O)c(O)c12,21.8% (inactive)
14,COc1ccc(/C(=N/O)c2cc(OC)c(OC)c(OC)c2)c(OC)c1N,1.89% (active)
15,COc1ccc(-n2c(C)cc(-c3ccccc3)c2C)cc1,75.5% (inactive)
16,N#CC1=C(N)OC2=C(C(=O)CCC2)C1c1ccco1 (stereo unspecified),113% (inactive)
17,C=CCc1cc(Cl)cc2c(OC(C)=O)c(C(C)=O)c(-c3ccccc3)nc12,107% (inactive)
18,COc1cc(/C=C/C(=O)c2ccc(NC(=O)CN3CCN(c4cc5c(cc4F)c(=O)c(C(=O)O)cn5C4CC4)CC3)cc2)cc(OC)c1OC,-25.8% (active)
19,COc1ccc(/C(=N\O)c2cc(OC)c(OC)c(OC)c2)c(OC)c1N,-25.1% (active)

# System: HS 578T breast
# Experiment: as above
# Details: 10 µM unless noted
row,SMILES,growth
1,COc1ccc(C(=O)N2CCN(C(=O)c3cc(OC)c(OC)c(OC)c3)CC2)cc1OCCCCOc1cc2c(cc1OC)C(=O)N1CCC[C@H]1C=N2,-24.2% (active)
2,Cn1c(-c2nonc2NC(=O)c2ccc(F)cc2)nc2ccccc21,110% (inactive)
3,O=C(NCCCN1CCN(CCCNC(=O)C2CCCCC2)CC1)C1CCCCC1,102% (inactive)
4,c1cc(-c2ccc3c(c2)OCO3)n2nccc2n1,105% (inactive)
5,O=C(CN1CCN(c2cc3c(cc2F)c(=O)c(C(=O)O)cn3C2CC2)CC1)Nc1ccc(C(=O)/C=C/c2ccc(Cl)cc2)cc1,108% (inactive)
6,CC(Cc1nnc(SCC(=O)Nc2ccc(I)cc2)n1N)c1ccccc1 (stereo unspecified),119% (inactive)
7,Cc1ccc2c(c1)C(C)Cc1c(ncnc1-n1cnc3ccccc31)N2C (stereo unspecified),8.03% (active)
8,CC1CCc2c(sc(NC(=O)CSc3nnc4ccccn34)c2C(N)=O)C1 (stereo unspecified),114% (inactive)
9,CC(=O)c1cc(C(=O)c2ccc3c(c2)Sc2ccccc2N3)c2cc(C)ccn12,14.5% (inactive)
10,CN(C)c1nc(N)c(N=O)c(N)n1,106% (inactive)
11,CC[C@H](C)[C@H]1NC(=O)[C@@H](N[C@](C)(O)[C@@H](N)CC(C)C)[C@@H](C)OC(=O)[C@H](Cc2ccc(OC)cc2)N(C)C(=O)[C@@H]2CCCN2C(=O)[C@H](CC(C)C)NC(=O)[C@@H](C)C(=O)[C@H](C(C)C)OC(=O)C[C@@H]1O,-4.99% (active)
12,Cc1nc2scc(-c3ccccc3)n2c(=O)c1CCO,95% (inactive)
13,Cc1ccc(Cn2c(-c3nonc3N)nc3ccccc32)cc1,72.9% (inactive)
14,COc1cc(Cn2c(-c3nonc3N)nc3ccccc32)ccc1C,22.5% (inactive)
15,COc1ccc(/C=N/NC(=O)Cn2c(Cc3cccc4ccccc34)nc3ccccc32)cc1,95.8% (inactive)
16,Cc1ccc(Cn2c(-c3cccs3)nc3ccccc32)cc1,89.2% (inactive)
17,Cc1ccc(OCCn2c(C)nn(-c3ccc(Cl)cc3)c2=O)cc1,89.6% (inactive)
18,COc1ccc(-c2nc(-c3ccccc3)c(-c3ccccc3)n2C2CC2)cc1OC1CCCCC1,73.8% (inactive)
19,COc1cc(/C=C2\CCCC3=C2NC(C)=NC3c2cc(OC)c(OC)c(OC)c2)cc(OC)c1OC (stereo unspecified),48.6% (inactive)

row,SMILES,growth
1,CCN1C(=O)N[C@H]2[C@@H]3NC(=O)c4ccc(Cl)n4[C@@H]3C[C@]21O,-10.9% (active)
2,CC(C(=O)n1cc(-c2ccccc2)c(-c2ccccc2)c1)c1ccccc1 (stereo unspecified),115% (inactive)
3,CC(Br)C(OC(=O)c1ccccc1Cl)c1cc2c(cc1Br)OCO2 (stereo unspecified),88.2% (inactive)
4,CCC(c1cccc(Br)c1)C(C(=O)O)c1ccc(OC)cc1 (stereo unspecified),91.4% (inactive)
5,COC(=O)CCCCN=Cc1c(O)c(O)c(C(C)C)c2cc(C)c(-c3c(C)cc4c(C(C)C)c(O)c(O)c(C=NCCCCC(=O)OC)c4c3O)c(O)c12,9.48% (active)
6,Cc1cc(C(=O)CSc2nc3ccccc3c(=O)[nH]2)c(C)n1C,-35.7% (active)
7,Cn1cc(C=O)c2ccccc21,107% (inactive)
8,CC(=O)N1Cc2ccccc2C(C)Cc2cc(Cl)ccc21 (stereo unspecified),97.7% (inactive)
9,Cn1c(=O)c2c(nc3n2CCN(CCc2ccc(OCCN4CCOCC4)cc2)C3)n(C)c1=O,106% (inactive)
10,O=C(/C=C/c1ccccc1)n1c(-c2ccc(Cl)cc2)nc2ccccc21,20% (inactive)
11,COc1cc(C2CC(c3c(C)[n+]([O-])c4ccccc4[n+]3[O-])=NN2)cc(OC)c1OC (stereo unspecified),103% (inactive)
12,CCOC(=O)c1cc(/C(=N\O)c2cc(OC)c(OC)c(OC)c2)n2c(C)cccc12,12.4% (inactive)
13,COC(=O)CCCCCCN=Cc1c(O)c(O)c(C(C)C)c2cc(C)c(-c3c(C)cc4c(C(C)C)c(O)c(O)c(C=NCCCCCCC(=O)OC)c4c3O)c(O)c12,20.2% (inactive)
14,COc1ccc(/C(=N/O)c2cc(OC)c(OC)c(OC)c2)c(OC)c1N,8.77% (active)
15,COc1ccc(-n2c(C)cc(-c3ccccc3)c2C)cc1,74.1% (inactive)
16,N#CC1=C(N)OC2=C(C(=O)CCC2)C1c1ccco1 (stereo unspecified),115% (inactive)
17,C=CCc1cc(Cl)cc2c(OC(C)=O)c(C(C)=O)c(-c3ccccc3)nc12,102% (inactive)
18,COc1cc(/C=C/C(=O)c2ccc(NC(=O)CN3CCN(c4cc5c(cc4F)c(=O)c(C(=O)O)cn5C4CC4)CC3)cc2)cc(OC)c1OC,76.8% (inactive)
19,COc1ccc(/C(=N\O)c2cc(OC)c(OC)c(OC)c2)c(OC)c1N,7.51% (active)
